Experimental findings from PubChem BioAssay AID1014 (NMMLSC, 2008) are described below.

Active and inactive are the calls of the source. Cut-off read from the data, not from the text of the source: active = inhibition of mean fluorescence above about 33%; inactive = the rest.

A short description of the experiment: quorum sensing inhibitors in bacterial reporter, SAR follow-up, flow cytometry, SAR analogs (AID 1014).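 Note: Staphylococcus aureus RN6390 with RNAIII-GFP reporter stimulated by AIP; bacteria incubated with compound for 3 hours at 37 °C.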 The following applies: at 20 µM, stronger effect = higher value; inhibition of percent positive cells: flow cytometry fluorescence, measured here: percent reporter-positive cells.
Regarding `COc1cccc(C(=O)NCC(c2cccnc2)N2CCN(c3ccc(F)cc3)CC2)c1` (stereo not given), the inhibition of mean fluorescence was 8.6% (inactive) and the inhibition of percent positive cells is 0%.
The matching figures for `CCOC(=O)c1c(-c2cc(Br)c(OC)c(Br)c2)oc2ccc(O)cc12`: -2.7% (inactive) and -0.6%.
`COc1ccc(Nc2nc3c(S(=O)(=O)c4ccc(C(C)C)cc4)nnn3c3ccccc23)cc1`: the inhibition of mean fluorescence is -10.2% (inactive) and the inhibition of percent positive cells came to 0.3%.
As for `O=C(NC1CCCC1)C(c1cc2c(cc1[N+](=O)[O-])OCO2)N1CCC(Cc2ccccc2)CC1` (stereo not given), the inhibition of mean fluorescence was 4.9% (inactive) and the inhibition of percent positive cells is -0.6%.
The corresponding values for `CCOC(=O)c1cnc2ccc(OC(F)(F)F)cc2c1Nc1ccccc1C(=O)O` are 22.4% (inactive) and 0.6%.
The corresponding values for `COc1ccc(N2CCN(C(CNC(=O)c3ccc(F)cc3)c3cccnc3)CC2)cc1` (stereo not given) are -63.3% (inactive) and -1.5%.
The matching figures for `Cc1ccc(Nc2c(C(=O)O)cc([N+](=O)[O-])cc2[N+](=O)[O-])cc1Cl`: -19.5% (inactive) and -0.4%.
For the compound `Cc1ccc2occ(/C=C/C(=O)c3ccc(O)cc3)c(=O)c2c1`, the inhibition of percent positive cells was -0.1% and the inhibition of mean fluorescence is -0.6% (inactive).
The corresponding values for `CC1CCCN(C(C(=O)Nc2ccc3c(c2)OCCO3)c2ccccc2)C1` (stereo not given) are 63.1% and 91.5% (active).
As for `COc1ccc(C(=O)NCC(c2cccnc2)N2CCN(c3ccc(F)cc3)CC2)cc1OC` (stereo not given), the inhibition of percent positive cells stood at 0% and the inhibition of mean fluorescence is 3.4% (inactive).
Turning to `CCc1c(C(=O)c2ccc(C)cc2)oc2ccc3c(C)cc(=O)oc3c12`, the inhibition of percent positive cells is -0.1% and the inhibition of mean fluorescence is 10.8% (inactive).
The corresponding values for `O=C(O)c1cc(Nc2ccccc2C(=O)O)nc(Nc2ccccc2C(=O)O)n1` are -0.3% and 2.4% (inactive).
For the compound `Cc1cccc(Nc2c(F)c(F)c(F)c(F)c2C(=O)O)c1`, the inhibition of mean fluorescence is -16.8% (inactive) and the inhibition of percent positive cells is -0.2%.
The matching figures for `CC1CCCN(C(C(=O)Nc2ccc3c(c2)OCO3)c2ccccc2)C1` (stereo not given): 81.5% (active) and 81.9%.
Turning to `O=C(NCC(c1cccnc1)N1CCN(c2ccccc2F)CC1)c1ccccc1` (stereo not given), the inhibition of mean fluorescence was -24.2% (inactive) and the inhibition of percent positive cells is -1.5%.
The corresponding values for `O=C(NCCN1CCN(c2ccccc2)CC1)c1ccccc1F` are -12.3% (inactive) and -1.5%.
Take `COc1ccc(S(=O)(=O)c2nnn3c2nc(Nc2ccc(C)cc2)c2ccccc23)cc1`: the inhibition of percent positive cells is -0.3% and the inhibition of mean fluorescence is 8.2% (inactive).
The corresponding values for `COc1ccc(C(=O)NCC(c2cccnc2)N2CCN(c3ccccc3F)CC2)cc1` (stereo not given) are -0.9% and -7.6% (inactive).
`CC1CCCN(C(C(=O)NC2CCCC2)c2cc3c(cc2[N+](=O)[O-])OCO3)C1` (stereo not given): the inhibition of percent positive cells was -1.7% and the inhibition of mean fluorescence is 14.5% (inactive).
The corresponding values for `Cc1ccc(C(C)C)c(OCC(=O)Nc2sc3c(c2C#N)CCCCC3)c1` are -0.9% and -18.6% (inactive).
As to `CC(C)c1ccc(NC(=O)C(c2ccc3c(c2)OCO3)N2CCCCC2)cc1` (stereo not given), the inhibition of mean fluorescence was 36.4% (active) and the inhibition of percent positive cells is -0.7%.
Regarding `O=C(NCC(c1cccnc1)N1CCN(c2ccccc2)CC1)c1cccs1` (stereo not given), the inhibition of mean fluorescence was 47.7% (active) and the inhibition of percent positive cells was 1.1%.
The matching figures for `Cc1ccc(Nc2nc3c(S(=O)(=O)c4ccc(C)cc4)nnn3c3ccccc23)cc1`: -16% (inactive) and 0.9%.
On to `O=C(NC1CCCCC1)C(c1cc2c(cc1[N+](=O)[O-])OCO2)N1CCCCC1` (stereo not given), for which the inhibition of mean fluorescence is 12% (inactive) and the inhibition of percent positive cells was -0.2%.
The corresponding values for `O=C(Nc1ccc2c(c1)OCO2)C1CCCN(C(=O)c2cnn(-c3ccccc3)c2-n2cccc2)C1` (stereo not given) are -23.9% (inactive) and 0.1%.
The corresponding values for `O=C(CCN1CCN(c2ccccc2)CC1)Nc1ccc2c(c1)OCO2` are 5.8% (inactive) and 1.3%.
`O=C(NC1CCCC1)C(c1cc2c(cc1[N+](=O)[O-])OCO2)N1CCN(C2CCCCC2)CC1` (stereo not given): the inhibition of percent positive cells is -1.4% and the inhibition of mean fluorescence is -24.8% (inactive).
In the case of `Cc1nnc2c3ccccc3nc(Nc3ccccc3C(=O)O)n12`, the inhibition of mean fluorescence was 18.4% (inactive) and the inhibition of percent positive cells is -0.2%.
The corresponding values for `Cc1nnc(N2CCCC(C(=O)Nc3ccc4c(c3)OCO4)C2)c2nn(-c3ccccc3)c(C)c12` (stereo not given) are -10.1% (inactive) and 0%.
The corresponding values for `Cc1ccc(S(=O)(=O)c2nnn3c2nc(Nc2ccc(Oc4ccccc4)cc2)c2ccccc23)cc1` are -5% (inactive) and 0%.
The matching figures for `N#Cc1c(NC(=O)COC(=O)CN2C(=O)c3ccccc3C2=O)sc2c1CCCC2`: -2.3% (inactive) and -0.2%.
For `O=C(NCC(c1cccnc1)N1CCN(c2ccccc2)CC1)c1ccc(F)cc1` (stereo not given), the inhibition of mean fluorescence is -24.9% (inactive) and the inhibition of percent positive cells was -0.8%.
As to `O=C(c1ccco1)c1coc2ccc(O)cc12`, the inhibition of percent positive cells was 0.2% and the inhibition of mean fluorescence was -10.7% (inactive).
The corresponding values for `CC(=O)c1cc2c(cc1NC(=O)CN1CCN(C(=O)c3ccco3)CC1)OCO2` are -0.1% and -5.2% (inactive).
The corresponding values for `O=C(NCC(c1cccnc1)N1CCN(c2ccccc2F)CC1)c1cccc(Cl)c1` (stereo not given) are 3.5% and 67.2% (active).
